The record followed here is PubChem BioAssay AID720488 (Milwaukee Institute for Drug Discovery, 2013).

Structures are written as SMILES. In all, about 16,000 compounds went through this assay and about 960 (6%) were called active.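 How the source made its calls: active means compound fluorescence over control fluorescence at most 0.8, a quencher, or at least a set upper limit, an enhancer; inactive means ratio between 0.8 and the set upper limit.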 Many of the other results were omitted from the sample, so actives are more common in it than they were.

This assay can be described thus: Cy5 fluorescence quenchers or enhancers, artefact control for HCV NS3 helicase inhibitor project, biochemical, ChemBridge library, Cy5 readout (AID 720488). Conditions: Cy5-dT15 DNA with NS3h, at 100 µM, actives lie on both sides, signal over control mean, under 1 quenches.
`COC(=O)c1cc(NC(=O)COc2ccc([N+](=O)[O-])cc2)cc(C(=O)OC)c1`: the fluorescence interference ratio is 1.05 (inactive).
For the compound `C=CCOC(=O)C1=C(C)NC(C)=C(C(=O)OCC=C)C1c1cccs1`, the fluorescence interference ratio was 0.9 (inactive).
Regarding `O=C(CSc1nnc(-c2ccc(Br)cc2)o1)OCc1ccccc1`, the fluorescence interference ratio was 0.95 (inactive).
The value for `O=C(Nc1ccc(OC(F)(F)F)cc1)c1nn2c(c1Br)NC(c1cccs1)CC2C(F)(F)F` (configuration not stated) was 1 (inactive); that for `O=C(Nc1c(F)cc(F)cc1Br)c1cc2n(n1)C(C(F)(F)F)CC(c1ccc(Cl)cc1)N2` (configuration not stated) was 1.04 (inactive).
As for `COc1cc(C(=O)N2CCC(Cc3ccccc3)CC2)c([N+](=O)[O-])cc1OC`, the fluorescence interference ratio was 0.65 (active).
With `CCOC(=O)c1ccc(NC(=O)C(=O)NCc2ccc(C)cc2)cc1` the figure was 1 (inactive); with `COc1ccccc1OCC(=O)Nc1nc(-c2cccs2)c(NC(=O)c2ccccc2)s1`, 0.958 (inactive); with `COC(=O)c1ccccc1NC(=O)c1cncc(Br)c1`, 0.974 (inactive).
With `O=C1/C(=C\c2cccc(Br)c2)SC(=S)N1c1cccc(C(F)(F)F)c1` the figure was 0.626 (active).
On to `CN(C)/C=C(/Cl)C=C1C(=O)c2ccccc2C1=O`, for which the fluorescence interference ratio is 0.757 (active).
The value for `Cc1ccc(OCC(=O)Nc2cc([N+](=O)[O-])ccc2Cl)cc1` was 1.03 (inactive); that for `CC(C)(C)c1ccccc1OCC(O)CN1CCCC1` (configuration not stated) was 1.05 (inactive); that for `COc1ccc(Br)cc1C(=O)Nc1ccc(F)c([N+](=O)[O-])c1` was 0.959 (inactive).
The value for `CS(=O)(=O)N(CC(=O)Nc1ccc(I)cc1)c1cccc(Cl)c1` was 0.92 (inactive); that for `CC1=C(C(=O)OC(C)C)C(c2ccc(Cl)c(Cl)c2)N2C(=O)CCSC2=N1` (configuration not stated) was 0.92 (inactive); that for `O=C(Nc1ccncc1)c1cc2ccccc2o1` was 0.446 (active).
The value for `CCC1=NN(C(=O)c2cccc(Br)c2)C(O)(c2ccc(C)cc2)C1` (configuration not stated) was 0.942 (inactive); that for `CCC(=O)CC(O)(c1ccccc1)C(F)(F)F` (configuration not stated) was 0.957 (inactive); that for `COc1ccc(Cl)cc1C(=O)N1CCN(c2cccc(Cl)c2)CC1` was 0.934 (inactive).
`COc1ccccc1C(=O)N=Nc1c(O)n(C)c2ccccc12`: the fluorescence interference ratio was 1.03 (inactive).
The value for `CCC(=O)Nc1ccccc1C(=O)N1CCN(Cc2ccccc2)CC1` was 0.994 (inactive); that for `CCOC(=O)c1ccc(NC(=O)c2cc(OCC)cc(OCC)c2)cc1` was 1.01 (inactive); that for `CCOc1ccccc1NC(=O)/C=C/c1ccc(Cl)cc1` was 1.34 (active).
With `Cc1cc(/C=N\O)c(C)n1-c1ccc(F)cc1` the figure was 0.964 (inactive).
The value for `CC(=O)COc1ccc2c(-c3ccccc3)cc(=O)oc2c1` was 0.969 (inactive); that for `COC(=O)C1=C(C)NC2=C(C(=O)c3ccccc32)C1c1cc2c(cc1Br)OCO2` (configuration not stated) was 1.02 (inactive).
